Active and inactive are the calls of the source. How the source made its calls: active means hit-call score of the fitted dose curve at least 0.9, where 1 is the maximum; inactive means score below 0.9.
Each molecule was assayed on Vascular cell adhesion molecule 1 (VCAM1), VCAM1 (gene 7412) (assay: BSK_LPS_VCAM1: BioMAP Diversity Plus: LPS Assay for Vascular cell adhesion molecule 1 (VCAM1) Biomarker Activity (AID 2283086)). Details: primary human HUVEC with PBMC; actives raise or lower the signal.
Method: BSK_LPS is a cell-based, multiplexed-readout assay that uses umbilical vein endothelium and peripheral blood mononuclear cells, a human vascular primary cell co-culture, with measurements taken at 24 hours after chemical dosing in a 96-well plate.BSK_LPS_VCAM1 is an assay component measured in the BSK_LPS assay. It measures VCAM-1 antibody related to regulation of gene expression using ELISA technology.Data from the assay component BSK_LPS_VCAM1 was analyzed into 1 assay endpoint. This assay endpoint, BSK_LPS_VCAM1, was analyzed with bidirectional fitting relative to DMSO as the negative control and baseline of activity. Using a type of binding reporter, gain or loss-of-signal activity can be used to understand changes in the signaling as they relate to the gene VCAM1. Furthermore, this assay endpoint can be referred to as a primary readout, because this assay has produced multiple assay endpoints where this one serves a signaling function. To generalize the intended target to other relatable targets, this assay endpoint is annotated to the cell adhesion molecules intended target family, where the subfamily is Immunoglobulin CAM.
The levels of cell surface (or secreted, indicated by the prefix "s") biomarker endpoints were measured by ELISA. Overt cytotoxicity to cells in confluent adherent cultures (all systems other than the BT system) was assessed by measuring total protein levels using sulforhodamine B (SRB) staining in parallel cultures at the time of biomarker measurements, indicated as SRB endpoints. For proliferation assays for adherent cell types, individual cell types are cultured at sub-confluence and relative cell numbers quantified by SRB staining at time points optimized for each system (48 h: 3C and CASM3C systems; 72 h: BT and HDF3CGF systems; 96 h: SAg system). SRB was performed by staining cells with 0.1% SRB after fixation with 10% TCA and reading wells at 560 nm.Viability and proliferation of PBMC (T cells) was quantified by Alamar Blue reduction for the SAg and BT systems. For PBMC viability (referred to as PBMC Cytotoxicity within the assay endpoint names), cells were plated (75,000/well in a 96-well plate) and then chemical samples added for 1 h before addition of activators, SEB and TSST-1 (20 ng/mL final concentration each). Cells were incubated for 90 h. Then, Alamar Blue (20 uL/well) (Invitrogen, Cat DAL1100) was added for 6 h, and the plates were read with a fluorescence microplate reader at 546/580 nm (excitation/emission). For PBMC proliferation, cells were plated and activated as above but incubated for only 16 h prior to addition of Alamar Blue. Plates were read after 6 h.

SMILES | AC50 | outcome
ClC1=C(Cl)C2(Cl)C3C(Cl)C=CC3C1(Cl)C2(Cl)Cl (stereo not given) | 33.7 µM (active) | 
N#CC(Br)Br |  | inactive
c1ccc2c(c1)-c1cccc3cccc-2c13 |  | inactive
Nc1ccc(N=Nc2ccccc2)cc1 | 14.2 µM (active) | 
[O-][Cl+]O |  | inactive
COC(=O)Nc1nc2ccccc2[nH]1 | 11.3 µM (active) | 
c1ccc(C2CO2)cc1 (stereo not given) |  | inactive
OCCCl |  | inactive
COC(=O)c1ccccc1N |  | inactive
CN(C)c1ccc(C(=O)c2ccc(N(C)C)cc2)cc1 | 14.4 µM (active) | 
c1ccc2c(c1)oc1ccccc12 |  | inactive
C[C@]12C=CC3=C4CCC(=O)C=C4CC[C@H]3[C@@H]1CC[C@@H]2O | 10.3 µM (active) | 
CS(=O)(=O)NC(=O)c1cc(Oc2ccc(C(F)(F)F)cc2Cl)ccc1[N+](=O)[O-] |  | inactive
CC(C)COC(=O)c1ccccc1C(=O)OCC(C)C | 20 µM (active) | 
CC(O)CCO (stereo not given) |  | inactive
CCC12COCN1COC2 |  | inactive
CNC(=O)Oc1cccc2c1OC(C)(C)C2 |  | inactive
[Cl-].[Cl-].[Hg+2] | 28.2 µM (active) | 
Nc1ccc(Oc2ccc(N)cc2)cc1 |  | inactive
CC(C)(C)C(O)(CCc1ccc(Cl)cc1)Cn1cncn1 (stereo not given) |  | inactive

SMILES | AC50 | outcome
C=CCc1ccc2c(c1)OCO2 |  | inactive
Clc1ccccc1Cl |  | inactive
CCOc1cccc(C2(N3CCN(c4ccccc4)CC3)CCC(C)CC2)c1 (stereo not given) |  | inactive
Clc1ccc(C(c2ccc(Cl)cc2)C(Cl)(Cl)Cl)cc1 | 28.7 µM (active) | 
c1ccc(NNc2ccccc2)cc1 |  | inactive
Nc1ccc(Cc2ccc(N)cc2)cc1 |  | inactive
Cn1cc(-c2ccccc2)c(=O)c(-c2cccc(C(F)(F)F)c2)c1 |  | inactive
COP(=S)(OC)SCN1C(=O)c2ccccc2C1=O |  | inactive
[As]#[In] |  | inactive
Cc1cc(N=Nc2ccccc2C)ccc1N | 20 µM (active) | 
CCCCCCCCn1sccc1=O | 6.97 µM (active) | 
Cc1cccc(N)c1N | 14.3 µM (active) | 
CCCCC(CC)COC(=O)c1ccc(C(=O)OCC(CC)CCCC)c(C(=O)OCC(CC)CCCC)c1 (stereo not given) |  | inactive
Nc1ccc([N+](=O)[O-])cc1 |  | inactive
CCN(CC)N=O |  | inactive
O=C(O)C1C2CCC(O2)C1C(=O)O (stereo not given) |  | inactive
CCCCCOC(=O)c1ccccc1C(=O)OCCCCC | 20 µM (active) | 
Cc1ccc(N)c(N)c1 | 9.77 µM (active) | 
CCC[CH2][Sn]([Cl])([CH2]CCC)[CH2]CCC | 0.148 µM (active) | 
Clc1ccc(Cl)c(Cl)c1 |  | inactive
